JMJD2A Tudor inh – JMJD2A Tudor domain (human) inhibition | AlphaScreen JMJD2A-Tudor / H3K4me3 peptide binding | Potency, µM (titrated, usually from 114 µM), for inactives: top-dose activity change, negative = inhibition, hits mostly inhibitors | 4.4% of 390,000 active | AID 504339; note: % is set by controls: 0 for no effect and ±100 for the full control effect; nearly all actives have a fitted effect of over 50% in size
BAZ2B block – BAZ2B (human) inhibition; Q9UIF8; AlphaScreen BAZ2B-H3K14Ac peptide displacement; Potency, µM (titrated, usually from 114 µM), for inactives: at the top dose activity change, negative = inhibition, actives largely listed as inhibitors; 4.4% of 360,000 active; note: % is set by controls: 0 for no effect and ±100 for the full control effect; nearly all actives have a fitted effect of over 60% in size
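Multi-concentration screen (max 110 uM) measuring displacement of acetylated histone H3 peptide from BAZ2B by AlphaScreen, using 50 nM protein, 50 nM peptide and 10 ug/mL streptavidin donor plus Ni-chelate acceptor beads.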
PLK1 PBD inh – PLK1 (human) polo-box domain binding inhibition | P53350 | Plk1 PBD binding of FITC phosphopeptide, fluorescence polarization | Potency, µM, inactives show max response, negative = inhibition, actives largely listed as inhibitors | 2.8% of 360,000 active; note: series mostly up to about 57 µM; % is set by controls: 0 for no effect and ±100 for the full control effect; nearly all actives have a fitted effect of over 65% in size
HP1b chromo inh – HP1-beta chromodomain-methylated histone interaction inhibition; AlphaScreen HP1-beta / biotin-H3K9me3 peptide binding; Potency, µM (top dose mostly 114 µM), inactives show at the highest dose activity change, negative = inhibition, most hits filed as inhibitors; 0.56% of 390,000 active; AID 540317; note: nearly all actives have a fitted effect of over 70% in size
Target sequence (P83916 whole entry, looked up): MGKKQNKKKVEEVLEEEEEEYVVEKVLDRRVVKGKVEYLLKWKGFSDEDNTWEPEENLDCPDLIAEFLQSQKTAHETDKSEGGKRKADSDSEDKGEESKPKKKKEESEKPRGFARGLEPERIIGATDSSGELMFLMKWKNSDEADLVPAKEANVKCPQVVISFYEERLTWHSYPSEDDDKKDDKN
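HP1-beta protein (50 nM final) preincubated 30 min at room temperature with biotinylated H3(1-18)K9me3 peptide (50 nM) in PBS pH 7.4, 0.01% Tween-20, then compound added for 30 min. AlphaScreen streptavidin donor/nickel chelate acceptor beads (10 ug/mL final), 30 min dark, luminescence read.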
G9a block – inhibitors of human histone lysine methyltransferase G9a; G9a H3K9 monomethylation, AlphaScreen, 2 h; Potency, µM (doses to about 102 µM), without a hit: at the top dose activity, negative = inhibition, usual class: inhibitors; 8.8% of 350,000 active; AID 504332; Q96KQ7; note: % is set by controls: 0 for no effect and ±100 for the full control effect; nearly all actives have a fitted effect of over 75% in size
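Chemiluminescent proximity detection of H3K9 monomethylation, read after 10 min bead incubation in the dark. Reaction: 20 nM G9a, 500 nM biotin-H3K9 peptide, 20 uM SAM cofactor, 2 h, room temperature, following 15 min enzyme-compound preincubation.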
VDR inh – inhibitors of human vitamin D receptor | VDR-SRC2-3 peptide fluorescence polarization, 2 h | Potency, µM, for the others: max response, negative = inhibition, hits mostly inhibitors | P11473 | 0.93% of 400,000 active | AID 504847; note: % is set by controls: 0 for no effect and ±100 for the full control effect
Target sequence (P11473 whole entry, looked up): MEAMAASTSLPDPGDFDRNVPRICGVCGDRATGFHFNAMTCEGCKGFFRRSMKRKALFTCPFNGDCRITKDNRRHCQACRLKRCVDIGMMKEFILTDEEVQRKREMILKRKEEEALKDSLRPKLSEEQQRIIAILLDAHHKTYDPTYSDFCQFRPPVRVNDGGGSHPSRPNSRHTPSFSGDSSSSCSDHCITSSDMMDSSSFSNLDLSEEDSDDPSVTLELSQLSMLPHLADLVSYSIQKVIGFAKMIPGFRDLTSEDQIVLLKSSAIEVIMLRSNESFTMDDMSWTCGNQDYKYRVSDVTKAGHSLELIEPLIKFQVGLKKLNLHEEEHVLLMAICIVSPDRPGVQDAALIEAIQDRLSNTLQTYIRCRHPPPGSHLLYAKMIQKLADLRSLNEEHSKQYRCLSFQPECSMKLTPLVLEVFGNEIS
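The screen uses fluorescence polarization to detect compounds that interfere with recruitment of the SRC2-3 coactivator peptide to VDR; plates are read after 2 h at room temperature.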
An asterisk follows results filed as active; u = inconclusive; x = no result shown; [ ] = remark or other dose. Compounds with a hit are over-represented: about 11% of the library has one in this group of screens. Calls come from the whole dose curve; as a rule, active = well fitted curve in the direction sought with a large enough effect; inconclusive = small, poorly fitted or top-dose-only effect, or another doubt; inactive = no such curve, though single readings can be large; an effect the other way counts as inactive or inconclusive. Potency is the fitted concentration of half-maximal effect.

SMILES	JMJD2A Tudor inh	BAZ2B block	PLK1 PBD inh	HP1b chromo inh	G9a block	VDR inh
CC(=O)/C(=N/Nc1ccccc1)Sc1nnc(C(O)c2ccccc2)n1-c1ccccc1 (stereo not drawn)	-24%	u	0%	24%	45µM*	-11%
CCOc1ccc(NCc2cccn2-c2nnc(N3CCC(C(=O)NCCCN4CCCCC4C)CC3)s2)cc1 (stereo not drawn)	40µM*	u	3%	-15%[57 µM]	50µM*	-11%
COc1ccc2c(c1)c(=O)oc1cc(OCC(=O)N3CCc4ccccc4C3)ccc12	56µM*	40µM*	-28%	1%	3.2µM*	20%
Cn1nc(C(C)(C)C)c([N+](=O)[O-])c1C(=O)NCCO	50µM*	10%	24µM*	8%	0%	u
Cc1ccc(C2=NN(C(=O)CCl)C(c3ccco3)C2)o1 (stereo not drawn)	-18%	-23%	-8%	u	40µM*	21%
CCn1c(C(=O)N2CCc3ccccc3C2)cc2sccc21	-35%	-35%	-19%	20%	50µM*	-12%
CCN=C1S/C(=C\c2ccc(N3CCOCC3)cc2C)C(=O)N1CC	-12%	-12%	2%	22%	-1%[59 µM]	-5%
COc1ccc(C2CC(c3ccc(F)cc3)=NN2c2ccccc2)cc1OC (stereo not drawn)	8%	-20%	6%	4%	u	-21%
COCCN(C(=O)c1cccc(N2C(=O)CCC2=O)c1)c1nc(-c2ccc([N+](=O)[O-])cc2)cs1	-32%	-27%	-20%	-11%	-48%	-9%
O=C(Nc1ccc(F)cc1)C(=O)c1c(O)[nH]c2ccc([N+](=O)[O-])cc12	u	u	u	-17%	32µM*	-20%
COc1cc(N)c2ncccc2c1OC	-28%	x	-11%	-11%	x	-12%
COc1cc2c(cc1OC)[C@@H](Cc1ccc(OCCC#N)cc1)N(C)CC2	-2%	5%	-15%	7%	35µM*	-9%
COc1ccc(S(=O)(=O)c2cc3cc(OC)ccc3oc2=O)cc1	-5%	-9%	x	36%	-1%[59 µM]	-13%
O=C(NCc1ccccc1)C(c1ccc(-c2ccccc2)cc1)N1CCN(c2ccccc2F)CC1 (stereo not drawn)	x	x	-8%	x	x	x
COc1cccc(CNC(=O)C(NS(=O)(=O)c2ccc3c(c2)oc(=O)n3C)C(C)C)c1 (stereo not drawn)	-14%	-13%	x	12%	-6%[59 µM]	6%
Cc1cccc(NC(=O)C2C3C=CC(O3)C2C(=O)O)c1 (stereo not drawn)	x	4%	x	x	28µM*	x
C[C@H](NC(=O)c1nc[nH]c1C(=O)N[C@@H](Cc1ccccc1)C(=O)OCc1ccccc1)C(=O)OCc1ccccc1	-26%	-1%	9%	45%	x	-9%
Cc1cc2nnc(SC3CCCCN(C(=O)c4ccc(F)cc4)C3=O)n2c2ccccc12 (stereo not drawn)	u	0%	-11%	31%	40µM*	10%
CCOC(=O)c1sc(=S)n(-c2ccccc2Cl)c1SC	-18%	42%	-25%	-2%	31%[59 µM]	6%
C=C1OC(CO)(n2cnc3c(N)ncnc32)C(O)C1O (stereo not drawn)	-10%[57.1 µM]	x	x	20%[57 µM]	26%[59 µM]	-9%
COc1cc(C(CCN2CCCC2)c2c(OC)cc(OC)c3c(-c4ccccc4)cc(=O)oc23)cc(OC)c1OC (stereo not drawn)	u	-18%	-9%	-2%	19%[59 µM]	-1%
O=C(O)c1nn(-c2ccccc2)ccc1=O	-21%[11.4 µM]	5%	12µM*	14%	x	-12%
COc1cccc(/C=N/n2c(COc3ccccc3)n[nH]c2=S)c1	79µM*	u	24µM*	u	1.8µM*	-15%
c1ccc(-c2ncc3ccccn23)cc1	-28%	-37%	-8%	-4%	79µM*	-1%
COc1ccc(NC2=C(C(C)=O)C(c3ccc(OC)cc3)C(C(C)=O)C(C)(O)C2)cc1 (stereo not drawn)	-5%[11.4 µM]	-21%	-19%	-12%	u	9%
SMILES	JMJD2A Tudor inh	BAZ2B block	PLK1 PBD inh	HP1b chromo inh	G9a block	VDR inh
Cc1nn2c(-c3cccc(NC(=O)CSc4nc5ccccc5o4)c3)nnc2c2ccccc12	-28%	9%	24µM*	3%	16µM*	-14%
Cn1c(N)c(C(=O)CCl)c(=O)n(Cc2ccccc2)c1=O	-10%	-2%	17µM*	39%	8%	11%
COc1ccc(C=NNc2ccc([N+](=O)[O-])cc2S(=O)(=O)Nc2ccccc2C(=O)O)cc1OC	u	x	u	-14%	x	u
CC(=O)n1nnc2ccccc21	-5%	x	x	15%	x	-7%
COC(=O)c1ccc(NC(=O)c2cc3cc(C)ccc3n2C)cc1	-5%	-4%	x	31%	-3%[59 µM]	-4%
O=c1oc(-c2cccs2)nc2sc3c(c12)CCCC3	-3%	5%	-7%	31%	12%	3%
CC1=C(C(=O)OCc2ccc(C)cc2)C(c2ccccc2F)CC(=O)N1 (stereo not drawn)	-17%	2%	x	12%	-31%[59 µM]	-8%
COc1cc(/C=N/Nc2nc(C)cc(=O)[nH]2)cc(OC)c1O	-18%	-3%	9%	34%	28µM*	4%
C[C@]12CCC[C@H](O1)c1c(cc3c(c1O)C(=O)c1c(O)cc(O)cc1C3=O)O2	35µM*	x	u	u	x	-1%
COc1ccc(C(C)(C)C)cc1NC(=O)COC(=O)c1ccc([N+](=O)[O-])o1	20µM*	u	30µM*	u	40µM*	-27%
CC(C)(C)OC(=O)N1CC=C2C(C#N)=C(N)C(C#N)(C#N)C(c3cccs3)C2C1 (stereo not drawn)	-31%	-28%	-17%	18%	u	35µM*
N#Cc1ccc(C(=O)Nc2nnc(-c3ccccn3)o2)cc1	u	8.9µM*	-8%	16%	50µM*	-26%
c1ccc(CNCc2nnc(-c3cc4ccccc4[nH]3)s2)cc1	-18%	x	x	x	x	x
Cc1nc2ccccc2c(=O)n1/N=C/c1c(O)ccc2ccccc12	-30%	25µM*	-15%	-18%	32µM*	-16%
CN(CC(=O)Nc1ccc(Cl)cc1)C(=O)c1cc(-c2cccs2)nn1-c1ccccc1	-10%	2%	4%	20%	-4%[59 µM]	-4%
O=[N+]([O-])c1ccc(-c2ccc(/C=N/n3cnnc3)o2)c(Br)c1	u	u	-19%	4%	50µM*	u
CN(C)CC#CCCCCCCC#CCN(C)C	x	6%	x	x	u	x

Screening results from PubChem.
